Only some compounds are listed: those with a hit (about 3.5% of all), similar ones and a draw of the others.
FBW7 activator: activators of human E3 ligase FBW7. Q969H0. AlphaScreen FBW7–phospho-cyclin E peptide binding, activator screen. normalized activity (activation), % at 26.1 µM. 650,000 compounds, 0.13% hits; in the data active = normalized activity above about 1.9%;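 also: purified mutant Fbw7 with reduced substrate affinity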
Target sequence (Q969H0 whole entry, looked up): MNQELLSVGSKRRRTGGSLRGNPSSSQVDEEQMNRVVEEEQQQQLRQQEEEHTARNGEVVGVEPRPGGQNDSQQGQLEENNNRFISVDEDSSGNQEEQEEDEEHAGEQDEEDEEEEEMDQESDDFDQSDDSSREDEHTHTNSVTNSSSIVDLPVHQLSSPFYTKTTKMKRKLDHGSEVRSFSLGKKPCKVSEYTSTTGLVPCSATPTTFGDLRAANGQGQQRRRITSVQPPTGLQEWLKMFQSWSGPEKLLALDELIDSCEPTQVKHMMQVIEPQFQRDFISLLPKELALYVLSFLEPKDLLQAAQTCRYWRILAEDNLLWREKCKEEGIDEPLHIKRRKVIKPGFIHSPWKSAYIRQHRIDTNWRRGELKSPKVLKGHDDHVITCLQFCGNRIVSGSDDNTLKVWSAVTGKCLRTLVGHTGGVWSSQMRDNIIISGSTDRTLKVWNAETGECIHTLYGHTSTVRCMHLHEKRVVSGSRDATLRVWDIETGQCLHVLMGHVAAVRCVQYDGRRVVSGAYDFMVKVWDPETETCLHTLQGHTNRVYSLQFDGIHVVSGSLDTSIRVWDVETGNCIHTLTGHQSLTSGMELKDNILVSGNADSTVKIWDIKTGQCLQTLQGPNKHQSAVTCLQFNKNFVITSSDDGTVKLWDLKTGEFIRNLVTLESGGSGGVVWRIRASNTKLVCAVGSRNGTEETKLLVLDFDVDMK
MITF inh: human MITF inhibition, primary screen | AlphaScreen MITF homodimerization, bead proximity signal | inhibition, % at 2.6 µM | 650,000 compounds, 0.91% hits; in the data active = inhibition above about 50%;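 also: 0% = vehicle wells with protein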
TEAD-YAP inh: TEAD-YAP interaction inhibition; HEK-TIYL cells, TEAD-Gal4/YAP UAS-luciferase luminescence; inhibition, % at 9.12 µM; 640,000 compounds, 1.4% hits; AID 1259422; in the data active = inhibition above about 32%;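 also: 0% = median of test compound wells and 100% = reference inhibitor wells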
GPR151 activ: activators of human GPR151; Q8TDV0; PathHunter beta-arrestin GPR151 cells, luminescence; activation, % at 11.2 µM; 650,000 compounds, 1% hits; in the data active = activation above about 4.9%;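 also: 0% = median of compound wells and 100% = cells with positive control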
GPR151 confirm: human GPR151 activation, confirmation screen; GPR151 PathHunter beta-arrestin cells, luminescence, 90 min; % of EA-reagent control over plate median; activation, % at 11.2 µM; 6,700 tested, under 10 active; shares compounds with GPR151 activ;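 active = mean percent activation across replicates above the confirmation screen cutoff of 4.91%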
GPR119 counter: counter-screen for GPR151 activators: effect on human GPR119; shares compounds with GPR151 activ; GPR119 PathHunter beta-arrestin cells, luminescence, 90 min; 0 = compound-well median, 100 = enzyme-acceptor control; activation, % at 11.2 µM; 6,700 compounds, 0.3% hits; AID 1508611;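 active = mean percent activation in the counterscreen above 29.09%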;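 also: counterscreen on off-target GPR119 to flag nonselective hits from the GPR151 activator screen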
An asterisk follows results filed as active; / = no result shown.

SMILES	FBW7 activator	MITF inh	TEAD-YAP inh	GPR151 activ	GPR151 confirm	GPR119 counter
CC1CCCCN1CCn1cnc2c([nH]c3ccc(Cl)cc32)c1=O (configuration not stated)	1	8	-15	-1	/	/
O=C1CSC(=O)N1C1CCCCC1NC(=O)C1(c2cccs2)CCCC1 (configuration not stated)	0	-1	3	5.5*	-1	-8
COc1ccc(-c2noc(NCc3cccc(Cl)c3)n2)cc1OC	1	14	1	4.9*	1	-7
CN1CCN(C(=O)c2ccc(-c3nc(NCc4nc5ccccc5[nH]4)c4ncn(C5CCCCC5)c4n3)cc2)CC1	0	15	5	0	/	/
COc1ccc(N(CC(=O)Nc2cccc(Cl)c2C)S(C)(=O)=O)cc1OC	0	15	-7	0	/	/
CCOc1ccc(-n2c(C)nc3cc(C(=O)NCc4ccc(C)cc4)ccc32)cc1	0	-2	-5	5.3*	0	7
O=C(Nc1cccc(OC(F)(F)F)c1)c1ccco1	0	18	-2	-1	/	/
CCOC(=O)c1ccc(OCCCN2CCCCCC2)cc1	-1	17	6	0	/	/
C/C(=N\Nc1nc2ccccc2[nH]1)c1ccccc1Cl	0	12	14	0	/	/
Cc1nnc(SCC(=O)N2c3ccccc3Sc3ccccc32)n1N	0	8	9	7.4*	0	-3
Cc1ccc(N(CC(=O)Nc2cccc(Cl)c2C)S(C)(=O)=O)cc1C	0	-18	2	5.3*	0	6
N#C/C(=C/c1cn(Cc2ccc([N+](=O)[O-])cc2)c2ccccc12)C(N)=S	0	-1	15	0	/	/
COc1ccc(NC(=O)N2CCN(C/C=C/c3ccccc3)CC2)cc1OC	0	13	12	14*	0	-9
O=C(Nc1ccc2c(c1)CN(C(=O)C1Cc3ccccc3O1)CC2)c1ccncc1 (configuration not stated)	0	2	0	1	/	/
S=C(NCCc1ccccc1)NCC(c1cccnc1)N1CCOCC1 (configuration not stated)	0	-4	3	9.3*	1	9
CCC(C)Oc1ccccc1OCCN1C(=O)NC(C)(C)C1=O (configuration not stated)	0	11	-2	0	/	/
Cc1ncsc1CCOC(=O)c1ccc2c(c1)S(=O)(=O)c1ccccc1C2=O	0	1	4	0	/	/
CC(C)(C)c1ccc(C(=O)ON2C(=O)c3ccccc3C2=O)cc1	0	5	5	0	/	/
O=S(=O)(CCc1ccccc1)NCC1(c2cccs2)CCCC1	0	-3	2	5.2*	0	0
O=c1c(O[C@@H]2O[C@H](CO)[C@H](O)[C@H](O)[C@H]2O)c(-c2ccc(O)c(O)c2)oc2cc(O)cc(O)c12	0	-9	-7	0	/	/
